From ChEMBL document CHEMBL1157539, “Thousands of chemical starting points for antimalarial lead identification” (Nature, 2010)

Each compound was assayed on HepG2 (assay: GSK_TCMDC: Percent inhibition of human HepG2 cell line. Test compounds present at 10uM.).
Format: functional

Compound | Inhibition [%]
COc1ccc(-c2cccc(NC(=O)c3cccc(C#N)c3)c2)cc1CNC(C)C.O=C(O)C(F)(F)F | 22
O=C(O)C(F)(F)F.O=S(=O)(c1ccccc1)n1ccc2cc(Nc3ncnc4cc(C#C[C@H]5CCCN5)sc34)ccc21 | 50
O=C(O)c1cccc2c(-c3ccncc3)cccc12 | 29
CCN(CC)CCNC(=O)/C(=C/C=C/c1cc2cc(Cl)c(Cl)cc2[nH]1)OC | 30
Cc1cc(-c2cccc(CNC3CCN(C)CC3)c2)ccc1S(=O)(=O)NC1CCC1.O=C(O)C(F)(F)F | 33
CS(=O)(=O)CCNCc1cccc(-c2ccc3c(Nc4ccc(Oc5ccccc5)cc4)ccnc3c2)c1 | 18
CS(=O)(=O)c1ccc2c(c1)CCN(CCC1CCC(NC(=O)C(=Cc3cccc(C#N)c3)c3ccc(-c4ccccc4)cc3)CC1)CC2 (centres undefined) | 24
COc1cccc2cc(C(=O)N[C@@H](CC(C)C)C(=O)N[C@H](C=NNC(=O)OC(C)(C)C)CC(C)C)oc12 | 8
CCN(CC)CCN(CCN(CC)CC)c1ccc2c(c1)Sc1c(Cl)ccc(Cl)c1S2.Cl | 31
COc1ccc2nccc([C@@H](O)CN3CCC(NCc4cc5ccccc5nn4)CC3)c2c1.O=C(O)C(=O)O | 5
O=C(/C=C/c1ccc(CNCCN2CCOCC2)cc1)NCCc1ccccc1 | 9
COc1cc(-n2cnc3cc(-c4ccc([N+](=O)[O-])cc4)sc3c2=O)ccc1OCCN1CCCC1.O=C(O)C(F)(F)F | 44
COc1ccc2ncc(F)c(CCN3CC[C@H](NC(=O)c4ccc5c(n4)NC(=O)CS5)[C@H](O)C3)c2n1.Cl | 20
COc1cc2c(Nc3ccc(NC(=O)c4ccccc4)cc3)ncnc2cc1OCCCN1CCOCC1 | 14
CC(Cc1ccc(NC(=O)c2ccc(CC(C)NCc3ccc(Cl)cc3)cc2)cc1)NCCc1cccc(Cl)c1 (centres undefined) | 95
CCCCCCCNCc1c(O)ccc2c(CNCCCCCCC)c(O)ccc12.Cl | 29
O=C(NCCCCCN1CCC(c2c[nH]c3ccccc23)CC1)c1ccc(-c2ccccc2)nc1 | 43
CCOC(=O)C(C)(C)Oc1ccc(CN(Cc2ccc(CC(C)C)cc2)C(=O)Nc2ccc(F)cc2F)c(OC)c1 | 5
Cc1cc(N[C@@H](Cc2ccccc2)C(=O)NC2CCCC2)nc(Nc2ccccc2)n1.O=C(O)C(F)(F)F | 3
O=C(Nc1ccc(OC2CCN(Cc3ccsc3)C2)c(Cl)c1)c1ccc(F)cc1.O=C(O)C(F)(F)F (centres undefined) | 0

Compound | Inhibition [%]
CCN(CC)CCN(Cc1ccc(-c2ccc(C(F)(F)F)cc2)cc1)C(=O)Cn1c(/C=C/c2ccco2)nc(=O)c2ccccc21.O=C(O)C(O)C(O)C(=O)O | 28
O=C(O)C(F)(F)F.c1ccc(CCNCc2cccc(-c3ccc(CNc4ccc5ncccc5c4)cc3)c2)cc1 | 43
Clc1ccc(Nc2nc3nonc3nc2Nc2ccc(Cl)c(Cl)c2)cc1 | 75
Cc1cccc2nc(-c3ccc(-c4ccc(CNCc5cnn(-c6ccccc6)n5)cc4)s3)[nH]c12.O=C(O)C(F)(F)F | 16
FC(F)(F)c1cccc(Nc2nc3ccccc3nc2Nc2cccc(C(F)(F)F)c2)c1 | 45
COc1cc2nc(N3CCN(C(=O)c4c(Cl)nsc4-c4ccccc4Cl)CC3)nc(N)c2cc1OC.O=C(O)C(F)(F)F | 57
COc1ccc2nccc([C@@H](O)CN3CCC(NC(=O)c4ccc5nc(-n6cccc6)sc5c4)CC3)c2c1 | 26
FC(F)(F)c1ccc2[nH]c(-c3cccc(-c4ccc(CNCC5CCCO5)cc4)c3)nc2c1.O=C(O)C(F)(F)F (centres undefined) | 29
COCCNCc1cccc(-c2ccc3c(Nc4ccc(Oc5ccccc5)cc4)ccnc3c2)c1 | 25
COc1ccc(NC(=O)c2cn(-c3ccc(C(C)(C)C)cc3)nc2C)cc1N1CCN(C)CC1 | 33
COC(=O)Cn1c2ccccc2c2c(N)c(C(=O)OC)c(C)nc21 | 0
O=C(Nc1ccc(C(F)(F)F)cc1)NC1CCN(c2ccnc3cc(Cl)ccc23)C1.O=C(O)C(F)(F)F (centres undefined) | 20
OC(CNCc1cccc(Oc2ccc(Cl)cc2)c1)c1cccc(C(F)(F)F)c1 (centres undefined) | 0
CCNc1cc(C(=O)N[C@@H](Cc2ccccc2)[C@H](O)CNC(C)Cc2cccc(Cl)c2)cc(N2CCCCS2(=O)=O)c1.Cl (some centres undefined) | 0
CC1CCCCC1N(C)C1CCN(CCCNC(=O)C=Cc2ccccc2Cl)CC1 (centres undefined) | 30
CC1(C)N=C(N)N=C(N)N1c1ccc(Cl)c(Cl)c1.Cl | 67
CCOC(=O)c1ccc(NC(=O)N(Cc2ccc(-c3cccc(CN4CCNCC4)c3)cc2)C2CCN(Cc3ccccc3)CC2)cc1.O=C(O)C(F)(F)F | 19
CCCN(CC)CCOC(=O)c1ccccc1 | 2
CCCCCNC(=N)c1ccc(OCCCCCOc2ccc(C(=N)NCCCCC)cc2)cc1.Cl | 3
